Laboratory results reported in PubChem BioAssay (Tox21).
Inconclusive results are not listed. Calls of active or inactive are those of the source. Unless noted, calls follow the shape of the dose curve; as a rule, active = well fitted curve in the direction sought with a large enough effect in the repeat runs; inconclusive = weak or mixed curves; inactive = no such curve, though single readings can be large; an effect the other way counts as inactive or inconclusive.

How the values were obtained:
[1] = qHTS assay for small molecules that induce genotoxicity in human embryonic kidney cells expressing luciferase-tagged ATAD5 (AID 651632); also: nearly all actives have a fitted effect of over 15% in size
In short: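 HEK293T cells carrying luciferase-tagged ATAD5 were given compound or DMSO vehicle and incubated 16 hr at 37C, 5% CO2. Luciferase activity was read after 30 min at room temperature with Amplite; a rise signals genotoxic stress.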

[2] = qHTS assay for small molecule agonists of the p53 signaling pathway - cell viability (AID 651633; calls by dose curve;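 also: p53RE-bla HCT reporter cells with a stable beta-lactamase p53 reporter; series mostly up to about 83 µM; nearly all actives have a fitted effect of over 30% in size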)
In short: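 p53RE-bla cells were treated with compound for 16 hours at 37 C. Cytotoxicity was then measured as CellTiter-Glo luminescence after 30 min at room temperature.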

[3] = qHTS assay for small molecules that induce genotoxicity in human embryonic kidney cells expressing luciferase-tagged ATAD5 - cell viability (AID 651634; calls by dose curve; also: nearly all actives have a fitted effect of over 25% in size)
In short: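 HEK293T cells carrying luciferase-tagged ATAD5, 2,000 cells/well, exposed to compound for 15.5 hr at 37C. Viability read as live-cell protease activity by CellTiter-Fluor fluorescence after 30 min at 37C.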

[4] = qHTS assay for small molecule disruptors of the mitochondrial membrane potential (AID 720635)
In short: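 HepG2 cells exposed to compound 1 hr at 37C, then Mito-MPS dye 30 min. Ratio read of aggregate (540/590 nm) versus monomer (490/535 nm) fluorescence.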

[5] = qHTS assay to test for compound auto fluorescence at 590 nm (red) in HepG2 cells (AID 720674)
In short: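 Fluorescence at 590 nm emission following 540 nm excitation was recorded from HepG2 wells one hour after compound transfer, with DMSO-only wells as vehicle and Rose Bengal sodium equivalency as the scale.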

[6] = qHTS assay to test for compound auto fluorescence at 535 nm (green) in HepG2 cells (AID 720675)
[7] = qHTS assay to test for compound auto fluorescence at 460 nm (blue) in HEK293 cells (AID 720678)
In short: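 HEK293 cells (2,000/well, medium with 10% dialyzed FBS) attached 4-5 hr, then exposed to compound overnight at 37C, 5% CO2. Blue fluorescence read at 405/460 nm, with triamterene as reference fluorophore.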

[8] = qHTS assay to test for compound auto fluorescence at 590 nm (red) in HEK293 cells (AID 720679)
In short: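 HEK293 cells (2,000/well, 10% dialyzed FBS) attached 4-5 hr, then dosed with compound or DMSO and incubated overnight at 37C, 5% CO2. Red fluorescence read at 540/590 nm, Rose Bengal sodium as reference fluorophore.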

[9] = qHTS assay to test for compound auto fluorescence at 535 nm (green) in HEK293 cells (AID 720680)
[10] = qHTS assay to test for compound auto fluorescence at 460 nm (blue) in HEK293 cell free culture (AID 720681)
In short: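 Compounds were added to cell-free DMEM with 10% FBS and fluorescence read directly. The blue channel used 405 nm excitation and 460 nm emission, with triamterene as the reference fluorophore.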

[11] = qHTS assay to test for compound auto fluorescence at 535 nm (green) in HEK293 cell free culture (AID 720682)
In short: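 Using fluorescein as calibrant, autofluorescence was quantified at 485/535 nm in cell-free DMEM containing 10% FBS after pintool addition of compound or vehicle.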

[12] = qHTS assay to test for compound auto fluorescence at 590 nm (red) in HEK293 cell free culture (AID 720683)
In short: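 Cell-free wells of DMEM with 10% FBS received compound, and intrinsic fluorescence was read at excitation/emission 540/590 nm. Values expressed as equivalence to Rose Bengal sodium.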

[13] = qHTS assay to test for compound auto fluorescence at 590 nm (red) in HepG2 cell free culture (AID 720684)
In short: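 Compounds are added to culture medium (MEM, 10% FBS) lacking cells, then fluorescence is read at excitation 540 nm, emission 590 nm, with Rose Bengal sodium as the equivalency standard.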

[14] = qHTS assay to test for compound auto fluorescence at 460 nm (blue) in HepG2 cell free culture (AID 720685)
In short: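 Compound (23 nL) or DMSO pinned into cell-free MEM with 10% FBS; blue fluorescence read at 405/460 nm excitation/emission, expressed as auto-fluorescence equivalency to triamterene.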

[15] = qHTS assay to test for compound auto fluorescence at 535 nm (green) in HepG2 cell free culture (AID 720686)
[16] = qHTS assay to test for compound auto fluorescence at 460 nm (blue) in HepG2 cells (AID 720687)
In short: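 HepG2 cells in MEM with 10% FBS, attached overnight at 37 C, were exposed to compound or DMSO for 1 hr at 37 C, 5% CO2. Blue fluorescence was read at 405/460 nm, with triamterene as reference fluorophore.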

[17] = biological target: Glucocorticoid receptor (Homo sapiens) (UniProt P04150); assay: qHTS assay to identify small molecule agonists of the glucocorticoid receptor (GR) signaling pathway (AID 720691; active = well fitted activation curve with a large enough effect in the signal ratio in the repeat runs, not every such curve was filed as active; the % refers to the signal ratio)
In short: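 GR-bla HeLa cells carrying a GRE-driven beta-lactamase reporter, exposed to compounds for 18 h at 37 C. Reporter activation read as fluorescence after 2 h with LiveBLAzer B/G FRET substrate at room temperature.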

[18] = biological target: Glucocorticoid receptor (Homo sapiens) (UniProt P04150); assay: qHTS assay to identify small molecule antagonists of the glucocorticoid receptor (GR) signaling pathway (AID 720692; active = well fitted inhibition curve with a large enough effect in the signal ratio in the repeat runs, not every such curve was filed as active; the % refers to the signal ratio)
In short: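 GR-bla HeLa cells carrying a GRE-driven beta-lactamase reporter received compound after 4 h plating, then dexamethasone (5 nM final). After 18 h at 37C, the FRET substrate was loaded for 2 h at room temperature and fluorescence read.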

[19] = qHTS assay for small molecule disruptors of the mitochondrial membrane potential - cell viability (AID 720634; calls by dose curve;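 also: human HepG2 liver cancer cells; series mostly up to about 83 µM; nearly all actives have a fitted effect of over 20% in size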)
In short: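 HepG2 cells, 2,000 per well, attached overnight, then treated 1 hr at 37 C, 5% CO2. Viability read as ATP by CellTiter-Glo luminescence after 30 min at room temperature. Read in the same wells as the m-MPI membrane-potential dye assay.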

Measured: Potency

Glucocorticoid receptor (Homo sapiens), sequence (P04150 whole entry, looked up): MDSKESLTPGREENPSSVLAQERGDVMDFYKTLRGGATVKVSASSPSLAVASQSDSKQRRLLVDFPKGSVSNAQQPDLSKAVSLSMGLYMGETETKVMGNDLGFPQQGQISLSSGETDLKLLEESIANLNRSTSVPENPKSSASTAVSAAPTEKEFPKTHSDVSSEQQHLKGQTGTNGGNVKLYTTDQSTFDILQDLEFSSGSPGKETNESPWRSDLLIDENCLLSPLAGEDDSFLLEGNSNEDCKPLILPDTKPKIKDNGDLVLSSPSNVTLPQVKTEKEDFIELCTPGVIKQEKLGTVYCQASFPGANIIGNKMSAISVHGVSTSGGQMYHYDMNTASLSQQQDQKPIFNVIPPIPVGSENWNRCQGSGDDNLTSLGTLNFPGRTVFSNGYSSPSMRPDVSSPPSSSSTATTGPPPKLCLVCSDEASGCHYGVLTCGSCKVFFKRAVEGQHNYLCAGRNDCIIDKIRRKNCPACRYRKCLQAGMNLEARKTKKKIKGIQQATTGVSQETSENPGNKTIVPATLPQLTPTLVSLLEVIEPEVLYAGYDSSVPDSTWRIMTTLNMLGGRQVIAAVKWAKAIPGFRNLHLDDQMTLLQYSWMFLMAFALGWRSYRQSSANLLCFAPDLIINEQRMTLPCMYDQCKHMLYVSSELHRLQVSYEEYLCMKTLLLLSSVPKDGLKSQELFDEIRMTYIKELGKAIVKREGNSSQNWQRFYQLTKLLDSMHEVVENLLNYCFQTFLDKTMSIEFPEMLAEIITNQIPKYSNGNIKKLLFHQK

CCCCNCC
not listed: [19]
inactive: all other assays above

CC(=O)Nc1ccc(OCCOCCOc2ccc(NC(C)=O)cc2)cc1
not listed: [8] | [10] | [18]
inactive: all other assays above

C=CCN(CC=C)CC=C
not listed: [4]
inactive: all other assays above

CCCCN1C(=O)c2ccccc2C1=O
not listed: [4] | [10]
inactive: all other assays above

Cc1ccc(Br)cc1
not listed: [4] | [8]
inactive: all other assays above

CN1C(CCl)Nc2cc(Cl)c(S(N)(=O)=O)cc2S1(=O)=O (configuration not stated)
not listed: [4]
inactive: all other assays above

CCC(C)SSC(C)CC (configuration not stated)
not listed: [4] | [8] | [19]
inactive: all other assays above

Nc1nc(Cl)cc(Cl)n1
not listed: [8]
inactive: all other assays above

N=C(N)S(=O)O
not listed: [2] | [17] | [18]
inactive: all other assays above

NC(=O)CC[C@@H](N)C(=O)O
not listed: [18] | [19]
inactive: all other assays above

NNC(=O)OCc1ccccc1
not listed: [2] | [17] | [18]
inactive: all other assays above

O=C(O)Cc1c(Cl)ccc(Cl)c1Cl
not listed: [4] | [17] | [18]
inactive: all other assays above

CCCCCC(CC)OC(=O)CCCOc1ccc(Cl)cc1Cl (configuration not stated)
not listed: [8]
inactive: all other assays above

CC1(C)S[C@@H]2[C@H](NC(=O)Cc3ccccc3)C(=O)N2[C@H]1C(=O)O (tested in a mixture with another compound)
not listed: [4] | [18] | [19]
inactive: all other assays above
